VACV E9 pol inh = vaccinia E9 polymerase processive synthesis inhibitors, primary screen, biochemical, absorbance; Vaccinia virus DNA polymerase (E9) processive complex; in vitro processive DNA synthesis, absorbance read-out; hits give low values; normalized absorbance, % (no concentration beside the values); actives 0.94% (n = 46,000); AID 493162, 2011; in the data active = normalized absorbance mostly below about 85%, no sharp cut-off; inactive = mostly above about 86%
Numbers without * were called inactive; ! = a repeat was not active. This is one part of a sample in which hits are shown more often than they occur.

SMILES	VACV E9 pol inh
Cc1nn(-c2ccccc2)c2sc(C(=O)N3CC(C)OC(C)C3)cc12 (centres undefined)	91
Cc1cc(=O)n2nc(N(C)CC(=O)NCc3ccccc3)sc2n1	106
Nc1ccc2c(c1)nc(-c1ccccc1)c1cc(N)ccc12	98
COc1ccc(C(=O)CSc2nnc(-c3ccco3)c(-c3ccco3)n2)cc1	68*
COc1ccc(Nc2c3c(nc4ccc(NC(=O)C5CC5)cc24)CCCC3)cc1OC	103
C=CCN(CC=C)c1nn[nH]n1	60*
Cc1cc(N)c2ccccc2[n+]1CCCCCCCCCC[n+]1c(C)cc(N)c2ccccc21	35*
Cc1ccc(C)n1C(CC(=O)O)c1ccc(C#N)cc1 (centres undefined)	106
CN(C1CCCCC1)S(=O)(=O)c1ccc(C(=O)Nc2sccc2C#N)cc1	120
O=C(Nc1ccccc1)N1CCN(c2ccc(C(F)(F)F)cn2)CC1	97
Cc1cc2c(c(=S)[nH]1)C(=O)O/C2=C/c1ccc(Cl)c(Cl)c1	101
N#CC1=C(SCc2ccccc2)SC(c2ccc(C(=O)O)cc2)NC1=O (centres undefined)	60*
COC(=O)c1sccc1OCc1cccc(C(F)(F)F)c1	76
Cc1ccc(N(CC(O)Cn2c3ccccc3c3ccccc32)S(=O)(=O)c2ccccc2)cc1 (centres undefined)	101
COc1ccc(C2=NS(=O)(=O)N(C)C(C(=O)N3CCC(C)CC3)=C2)cc1OC	104
O=C(Cn1nnc2ccccc21)N1CCN(c2ccccc2)CC1	102
O=C(O)c1ccccc1Nc1cccc(C(F)(F)F)c1	85*!
CCCC1CCC(C2CCC(C#N)CC2)CC1 (centres undefined)	89
OC(COCc1ccc2c(c1)OCO2)CN1CCN(c2ccc(F)cc2)CC1 (centres undefined)	101
COc1ccc(OCCBr)cc1	97
Cc1ccc2c(c1)-c1onc(C(=O)NC3CCCc4ccccc43)c1CO2 (centres undefined)	100
Cc1ccc2oc(-c3ccccc3)c(C(=O)O)c(=O)c2c1	87
Cc1ccc(NC(=O)N2CCN(c3cnccn3)CC2)cc1	111
CCOC(=O)Cn1c2ccc(Cl)cc2c2nc3ccccc3nc21	109
O=C1CCC(c2ccccc2)CC1	66*
SMILES	VACV E9 pol inh
O=C(Cc1noc2ccccc12)NCCc1ccc(Cl)cc1	94
CCC(=O)c1cc(N)ccc1O	95
Cc1nc2ccccc2c2oc(C(=O)NCCN(C)C3CCCCC3)cc12	46*
CCCCCCCCCCCCCCCC[n+]1ccccc1	17*
O=C(NC1CCCC1)c1ccc(S(=O)(=O)N2CCCCCC2)cc1	105
COc1ccc(S(=O)(=O)Cc2ccc(C(=O)N3CCOCC3)o2)cc1	98
CC1=C/C(=C/c2ccco2)C(=O)O1	100
Cc1[nH]c2ccccc2c1N=CN(C)C	100
NNc1ccc(Br)cc1	54*
N#C/C(=C(/O)COc1ccccc1)c1nc2ccccc2[nH]1	100
Cc1cc2c(c(SCc3ccc(Cl)cc3)n1)C(=O)OC2	100
O=C(COc1cc(O)c2c(=O)cc(-c3ccccc3)oc2c1)c1ccccc1	100
CN(C)Cc1cc2ccccc2[nH]1	100
CC1CCCN(CC(O)COCc2cccs2)C1 (centres undefined)	96
CN(C)c1cccc(N(C)C)c1CNC(=O)c1ccccc1F	107
CCOc1ccc(N)cc1OCC	101
O=C(/C=C\c1ccc(-c2ccc(F)cc2)o1)Nc1ccc(N2CCOCC2)cc1	102
O=C(CCOc1ccccc1)Nc1ccc(O)c(-c2nc3ccccc3s2)c1	92
CC(C)Cn1c2ccccc2c2ccccc21	98
CN(C)c1ccc(C(=C2C=CC(=[N+](C)C)C=C2)c2ccc(N(C)C)cc2)cc1	49*
Cc1nc(N2CCC(C)CC2)c2c(C)c(C(=O)N3CCOCC3)sc2n1	96
O=C1c2ccccc2-c2onc3c(Br)cc(N4CCCCC4)c1c23	73*
Cc1c(-c2c(Cl)cccc2Cl)noc1C(=O)CN=S(C)(=O)c1ccc(C(F)(F)F)cn1 (centres undefined)	102
Cc1ccc(C)n1C(CC(=O)O)c1ccsc1 (centres undefined)	73*
CCOc1ccccc1C=Nc1ccc(OC(F)(F)F)cc1	98
SMILES	VACV E9 pol inh
CC(=O)n1c2ccccc2c2c(-c3ccccc3)c(N3CCOCC3)sc21	98
Nc1nc(OCC(F)(F)F)cc(-c2ccccc2)n1	99
Nc1nccc(-c2ccccc2OCc2ccc(Cl)cc2)n1	99
Cc1ccc(NC(=O)CSc2cccc[n+]2[O-])c(Br)c1	101
N#CSc1c(Cl)nc2sccn12	97
CCCCn1c(-c2ccc(OC)cc2)nc2ccccc21	100
CNC(=O)COc1ccc(-c2nn(C)c(=O)c3ccccc23)cc1	76*
COc1ccc(-c2cc(=Nc3ccc(OC)c(OC)c3)c3ccccc3o2)cc1	94
CCC(=O)N1CCc2cc(S(=O)(=O)CCC(=O)N(C)c3ccc(Br)cc3)ccc21	91
CCNc1cc(N(C)C)c2noc3c2c1C(=O)c1ccccc1-3	72
O=C(NCCCN1CCOCC1)c1ccccc1	100
CCN(CC)CC(O)Cn1c2ccccc2c2ccccc21 (centres undefined) (tested in a mixture with another compound)	76*
COc1cc(Br)cc(C=Nc2ccccc2)c1O	111
Cc1ccc(C=Nc2ccc(Oc3ccccc3)cc2)s1	101
CN(C)S(=O)(=O)c1ccc(C(=O)Nc2nccs2)cc1	97
CC1(C)CC(=O)C=C(NC(=O)Nc2ccccc2)C1	102
S=c1[nH]c2ccccc2n1Cc1ccccc1	78*
Cc1cc2ccccc2c(N=Cc2cc(Br)cc(Br)c2O)c1C#N	81
N#Cc1c(-c2ccco2)cc(-c2cccs2)nc1OCc1ccc(F)cc1	89
COc1ccccc1C(c1c(O)[nH]c(=S)[nH]c1=O)N(Cc1ccccc1)C(C)C (centres undefined)	102
COc1ccc(-c2ccc(OC)cc2C(=O)NN)cc1	101
O=C(c1ccc(F)cc1)c1c[nH]c(C(=O)NCc2cccs2)c1	102
Cc1ccc2oc(-c3ccc(Cl)cc3)cc(=O)c2c1	108
CCOc1ccc2nc(SCC)[nH]c2c1	127
Cc1nc2ccccc2cc1C(=O)NCc1ccccn1	109
SMILES	VACV E9 pol inh
CCc1ccc(N2Cc3ccccc3C2=N)cc1	99
CCNc1nc2c(C)cccc2s1	104
Cc1ccc(C(CC(=O)c2ccco2)Sc2ccccc2N)cc1 (centres undefined)	100
Cc1ccc(NN)cc1	65*
O=C(Nc1ccc(OCc2ccccc2)cc1)Nc1cc(C(F)(F)F)ccc1N1CCCC1	116
Cc1ccc(C)c(CN(C2=NC3CS(=O)(=O)CC3S2)c2cccc(Cl)c2)c1 (centres undefined)	89
OCC1CCCCN1C(=S)NCCc1ccccc1 (centres undefined)	100

Source: PubChem (ICCB-Longwood Screening Facility, Harvard Medical School)
